# PubChem BioAssay
# Active and inactive are the calls of the source.
# Target: Albumin (Bos taurus) (UniProt P02769)
# Experiment: compounds binding labelled BSA control protein – biochemical, small-molecule microarray, Alexa647 label, 635/667 nm fluorescence, artefact control for SMM control protein annotation, profiling panel (AID 1118);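 further: score merges 667 nm emission intensity and signal-to-noise per printed compound spot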
# Details: BSA-A647 binding, fluorescence 635 nm, higher = more signal
# Chain of Albumin (Bos taurus) (P02769 whole entry, looked up): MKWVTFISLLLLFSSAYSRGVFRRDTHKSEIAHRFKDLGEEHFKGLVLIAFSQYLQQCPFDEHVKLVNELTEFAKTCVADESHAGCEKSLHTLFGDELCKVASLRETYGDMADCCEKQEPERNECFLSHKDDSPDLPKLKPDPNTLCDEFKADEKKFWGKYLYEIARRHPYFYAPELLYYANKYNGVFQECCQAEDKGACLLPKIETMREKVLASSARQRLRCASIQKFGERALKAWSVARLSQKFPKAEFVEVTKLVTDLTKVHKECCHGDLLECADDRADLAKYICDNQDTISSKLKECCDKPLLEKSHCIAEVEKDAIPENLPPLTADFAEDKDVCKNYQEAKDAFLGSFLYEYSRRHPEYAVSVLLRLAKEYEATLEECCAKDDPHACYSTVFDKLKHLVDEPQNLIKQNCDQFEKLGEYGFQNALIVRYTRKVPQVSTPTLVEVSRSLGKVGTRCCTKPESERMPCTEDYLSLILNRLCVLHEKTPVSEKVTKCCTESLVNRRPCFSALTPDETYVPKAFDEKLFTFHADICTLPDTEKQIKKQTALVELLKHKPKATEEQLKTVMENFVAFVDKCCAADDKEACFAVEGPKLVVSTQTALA
row,Compound,composite z-score
1,COc1cc(NN2C(C(O)c3ccc(I)cc3)C=CC3C(=O)N(c4ccccc4)C(=O)C32)cc(OC)c1OC (stereo unspecified),0.499
2,Cc1ccc([C@H]2C(C(=O)O)=C[C@@H](C(C)(C)C)N2S(=O)(=O)c2ccc(C)cc2)cc1,0.966
3,CC(C)OC(=O)CC(=O)CC(O)c1ccc([N+](=O)[O-])cc1 (stereo unspecified),0.169
4,NC(=O)N1C(=O)C2C(C1=O)C1C=C(CCCO)C2C(C2CC2)N1Cc1cccc(OC(F)(F)F)c1 (stereo unspecified),0.858
5,CC(CO)N1C(=O)[C@@H]2[C@H]3C(=O)OCC=C[C@H]3OC23C=CCN(c2ccc(Cl)cc2)C(=O)[C@@H]13 (stereo partly specified),-1.68
6,NC(=O)[C@@H]1[C@H]2C(=O)O[C@H](c3ccccc3)[C@H](c3ccccc3)N2[C@H](c2ccc(OCCO)cc2)[C@@]12C(=O)Nc1ccc(C#CCCO)cc12,0.629
7,CCOC(=O)C[C@H]1[C@H](OC(=O)c2ccc(C(=O)c3ccccc3)cc2)[C@@H](NC(=O)CC(C)C)c2cc(OCCCO)ccc2N1C(=O)Cc1ccc(OC)cc1,0.793
8,COCCCNC(=O)[C@@]1(c2ccc([N+](=O)[O-])cc2)CC(=O)N(CC23CC4CC(CC(C4)C2)C3)[C@@H]1c1ccc(CO)cc1I,0.0824
9,C=C(/C(=C/C[C@@H](OC(C)=O)c1ccc(CO)o1)c1cc(C(=O)OC)ccc1OC)C(C)C,0.461

# System: not listed separately
# Experiment: probe aXIP binding to arrayed compounds – biochemical, NeuroSMM set, 635/667 nm fluorescence, primary screen (AID 1119);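 further: probe is the protein aXip251-270 applied at 1 µg/mL to compound-printed slides; binding of probe to printed compounds measured as 667 nm fluorescence plus signal to noise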
# Details: small-molecule microarray, higher = more signal, called active from +8 up or from −8 down
row,Compound,composite Z-score
1,Cc1nc2cc(Br)ccc2c(=O)n1Cc1cccc(O)c1,0.0614 (inactive)
2,C=C[C@@H](C)[C@H](O)c1ccc(OCCO)cc1,0.0275 (inactive)
3,C=CCN1C(=O)[C@]2(O[C@H](CCO)[C@@H]([Si](C)(C)c3ccc(OC)cc3)[C@@H]2C)c2cc(NC(=O)c3ccc(OC)cc3)ccc21,0.0866 (inactive)
4,CCOC(=O)C[C@H]1[C@H](OC(=O)c2cc3ccccc3oc2=O)[C@@H](NC(=O)c2ccc3ccccc3c2)c2cc(OCCCO)ccc2N1C(=O)Cc1ccc(OC)cc1,-0.0384 (inactive)
5,COc1ccc(C#Cc2ccc3c(c2)[C@]2(C(=O)N3)[C@H](c3ccc(OCCO)cc3)N3[C@H](c4ccccc4)[C@H](c4ccccc4)OC(=O)[C@H]3[C@@H]2C(=O)N2CCc3cc(OC)c(OC)cc3C2)cc1,-0.487 (inactive)
6,COC(=O)c1c2oc(c1C(=O)OC)C(=O)N1CCC[C@H]1Cn1nncc1CN(Cc1ccccc1)C(=O)N[C@H](CO)CC2,0.316 (inactive)
7,COC(=O)C(CC#Cc1ccc2c(c1)[C@]1(C(=O)N2)[C@H](c2ccc(O)cc2)N2[C@H](c3ccccc3)[C@H](c3ccccc3)OC(=O)[C@H]2[C@@H]1C(=O)N1CCCCCCC1)C(=O)OC,1.71 (inactive)
8,C=C[C@H](C)[C@H](OC(=O)Nc1ccc(OC)cc1)c1ccc(OCCO)cc1,0.838 (inactive)
9,[N-]=[N+]=NC[C@H](Cc1ccccc1)NC(=O)c1ccccc1,-0.0662 (inactive)
10,COc1ccc([Si](C)(C)[C@H]2[C@H](CC(=O)N3Cc4ccccc4C[C@H]3CO)O[C@@]3(C(=O)N(Cc4ccc(N5C(=O)c6cccc7cccc5c67)cc4)c4ccccc43)[C@@H]2C)cc1,0.858 (inactive)
11,COc1ccc([Si](C)(C)[C@H]2[C@H](CC(=O)N3CCC[C@H]3CO)O[C@@]3(C(=O)N(Cc4ccc(N5CCC5=O)cc4)c4ccccc43)[C@@H]2C)cc1,0.156 (inactive)
12,C=CCNC(=O)[C@H]1[C@@H]2C(=O)O[C@@H](c3ccccc3)[C@@H](c3ccccc3)N2[C@@H](c2ccc(OCCO)cc2)[C@]12C(=O)Nc1ccc(C#CCNC(N)=O)cc12,-0.262 (inactive)
13,C=CCC(OC(C)=O)[C@@H]1[C@@H](N(Cc2cccc3ccccc23)C(=O)Cc2ccc(F)cc2)c2cc(OCCCO)ccc2N1C(=O)c1ccc(-c2ccccc2)cc1 (stereo partly specified),-0.248 (inactive)
14,CC1CC/C=C\[C@H]2OC34C=CCN(CCN5CCOCC5)C(=O)[C@H]3N(C(C)CO)C(=O)[C@@H]4C2C(=O)O1 (stereo partly specified),0.117 (inactive)
15,C=CCN1C(=O)[C@]2(O[C@H](CCO)[C@@H]([Si](C)(C)c3ccc(OC)cc3)[C@@H]2C)c2cc(N3C(=O)COc4ccccc43)ccc21,0.0421 (inactive)
16,CN(C)C(=O)[C@]1(CCS(=O)(=O)c2ccccc2)N=C(c2ccc(OCCCO)cc2)O[C@@H]1c1ccccc1,0.462 (inactive)
17,Cc1ccccc1C(O)C1C=CC2C(=O)NC(=O)C2N1Nc1ccc(Cl)cc1Cl (stereo unspecified),1.42 (inactive)
